Screening results (PubChem BioAssay)
Marburg entry inh = inhibitors of Marburg virus binding or cell entry | Potency, µM (series often up to 37.8 µM), without a hit: at the highest dose activity change, negative = inhibition, usual class: inhibitors | Marburg virus pseudotyped entry inhibition, cell reporter | 300,000 tested, 1.8% active; calls by dose curve; tested in HEK293 cells; note: potency is the fitted concentration of half-maximal effect
FMDV inh = blocks foot and mouth disease virus | FMDV antiviral cell-based qHTS | Potency, µM (top dose mostly 57.9 µM), for inactives: at the highest dose activity change, negative = inhibition, usual class: inhibitors | 410,000 tested, 1.2% active | AID 1159524; calls by dose curve; tested in HEK293T cells; note: read-out not given here; potency is the fitted concentration of half-maximal effect; nearly all actives have a fitted effect of over 45% in size
HCMV antiviral = human cytomegalovirus inhibition | activity change, negative = inhibition, % at 57.5 µM | AID 1259415 | HFF cells, HCMV-luciferase reporter, 72 h; stronger effect = lower value | 410,000 tested, 4.5% active; in the data active = activity change below about -60%; inconclusive = no clear call, values can overlap the other calls; inactive = above about -39%
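Luciferase read-out from HCMV-luciferase-infected HFFs (MOI 1 PFU/cell) 72 h post infection at 37C; compounds added after 16 h cell attachment; activity normalized between buffer-only basal and Salinomycin (10uM) inhibitor controls.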
LASV entry inh = inhibitors of Lassa virus binding or cell entry. 300,000 tested, 1.2% active. Lassa virus pseudotype entry inhibition, cell reporter. AID 540256. Potency, µM (titrated, usually from 37.9 µM), for the others: at the top dose activity change, negative = inhibition, actives largely listed as inhibitors; calls by dose curve; tested in HEK293 cells; note: potency is the fitted concentration of half-maximal effect; nearly all actives have a fitted effect of over 50% in size
Vaccinia mCherry = vaccinia inhibition (mCherry reporter) | Vaccinia virus mCherry reporter infection, fluorescence | Potency, µM (top dose mostly 36.5 µM), without a hit: top-dose activity change, negative = inhibition, usual class: inhibitors | 310,000 tested, 0.63% active; calls by dose curve; tested in A549 cells; note: potency is the fitted concentration of half-maximal effect; nearly all actives have a fitted effect of over 35% in size
Vaccinia Venus = inhibitors of vaccinia virus (Venus reporter). AID 720580. 330,000 tested, 0.46% active. Potency, µM (top dose mostly 36.5 µM), for inactives: at the top dose activity change, negative = inhibition, usual class: inhibitors. Vaccinia virus Venus reporter expression, fluorescence; calls by dose curve; tested in A549 cells; note: potency is the fitted concentration of half-maximal effect; nearly all actives have a fitted effect of over 30% in size
* marks the source's active call; other numbers are inactive results; i = inactive; ? = inconclusive; · = not tested or not shown; [ ] = remark or other dose. A selection: hits, their analogues and other compounds. The true share with any hit is near 6.5%. % is set by controls: 0 for no effect and ±100 for the full control effect.

SMILES	Marburg entry inh	FMDV inh	HCMV antiviral	LASV entry inh	Vaccinia mCherry	Vaccinia Venus
O=C(NCCSCc1c(F)cccc1Cl)c1ccc(CN2CCOCC2)cc1	17%	?	-63*	-14%	-17%	-15%
Cc1ccc(/C=C/C(=O)Nc2ccc(S(N)(=O)=O)cc2)o1	3%	-11%	25	6%	-7%	10%
O=c1cc(-c2ccccc2)nc(Cc2c(Cl)cccc2Cl)[nH]1	-3%[46.1 µM]	-8%	-20	7%[46.1 µM]	?	-17%
Cn1cc(S(=O)(=O)N2CCCCCC2)cc1C(=O)N1CCN(c2ccc(Cl)cc2)CC1	·	?	?	2%[46.1 µM]	-17%	-12%
Cc1cnc(C)c(Nc2nc(C(N)Cc3ccccc3)cs2)n1 (centres undefined)	·	-25%	-23	·	-7%	-10%
COc1ccc(NC(=O)c2ccco2)cc1NC(=O)c1cccc(OC(C)C)c1	?	-8%	-35	10µM*	·	·
CC(C)C(=O)Nc1nc2cc3c(cc2s1)OCCO3	?	-34%	-9	4.5µM*	i	-16%
COc1cccc(CNCCSc2nnnn2C)c1OCc1ccccc1F	?	-20%	-3	?	5%	-3%
CN(Cc1ccccc1)c1ncc(C=O)s1	?	-7%	-63*	-21%[46.1 µM]	i	-19%
CCn1c(C)nc2cc(NS(=O)(=O)c3ccccc3)cc(C(=O)N3C[C@@H](C)O[C@@H](C)C3)c21	·	-5%	·	·	i	-10%
COc1cc(CNC(C)(C)CO)cc(Br)c1OCc1ccccc1	?	-14%	-32	?	-13%	-12%
COc1cccc2sc(N(Cc3cccnc3)C(=O)c3ccco3)nc12	·	-20%	-20	-14%[46.1 µM]	-7%	-16%
CC(C)(C)c1ccc(C(=O)Nc2nnc3n2CCS3)cc1	·	16%	-84*	?	-17%	-15%
NC1=NC[C@@H](CC2CCCCC2)N1CCc1cc(C(F)(F)F)cc(C(F)(F)F)c1	·	35µM*	·	·	?	10µM*
CCc1ccc(Nc2ncnc3nc[nH]c23)cc1	?	2%	16	?	-9%	0%
CCC(=O)NC(c1ccccc1Cl)c1c(O)ccc2ccccc12 (centres undefined)	?	0%	?	-14%	-2%	-16%
COc1ccc(C)cc1NC(=O)CSc1nc2ccccc2nc1N1CCOCC1	?	15%	20	?	-6%	6%
CC1CCC(NC(=O)c2ccc(CS(=O)(=O)c3ccc(Cl)cc3)o2)CC1 (centres undefined)	·	32µM*	-7	?	-9%	-4%
COc1ccc(CCN2C(=O)CCC2(C)c2nnnn2-c2ccc3c(c2)OCCO3)cc1OC (centres undefined)	·	-12%	-83*	·	41%	0%
C[C@@H]1CN(C2CCN(C(=O)c3ccccc3)CC2)C[C@H](C)O1	0%	·	·	·	·	·
COc1cccc(CCNCc2cccc(C(F)(F)F)c2)c1	?	-11%	-15	-2%	-16%	-18%
CCN(CC)c1ccc(/C=C/c2ccncc2)cc1	·	·	·	·	6%	i
Cc1ccc(S(=O)(=O)/C(=C/Cl)NC(=O)c2ccccc2)cc1	7.1µM*	14µM*	-66*	7.3µM*	?	?
COc1ccc(OC)c(Nc2cc(-c3ccccc3)nc(N)n2)c1	?	-12%	-90*	-29%	?	?
CC(C)N1CCN(C(=O)c2cnn(-c3nccc(-c4ccc5c(c4)OCO5)n3)c2-c2ccco2)CC1	·	-4%	·	·	?	-24%
SMILES	Marburg entry inh	FMDV inh	HCMV antiviral	LASV entry inh	Vaccinia mCherry	Vaccinia Venus
CCN1CCC(N[C@H]2C[C@@H](C(=O)NC)N(Cc3cccc4ccccc34)C2)CC1	·	6%	·	·	-7%	-2%
CC1(Cc2ccccc2OC(F)(F)F)C(=O)Nc2cc(-c3ccccc3Cl)ccc21 (centres undefined)	·	-24%	0	·	i	-14%
CCOC(=O)N1CCN(Cc2ccc3c(c2)CN(C(=O)c2cc(-c4ccccc4)no2)CCO3)CC1	·	25µM*	·	·	-26%	-29%
CCn1c(-c2cccnc2)nc2cc(NC(=O)COC)cc(C(=O)N3CC[C@@H]4CCCC[C@H]4C3)c21	·	-7%	·	·	-15%	-6%
Cc1cc(C)cc(-n2nnc(-c3nc(-c4ccccc4F)no3)c2C)c1	·	31%	-17	?	-5%[7.34 µM]	-4%[7.34 µM]
COc1ccccc1-c1cc(C(F)(F)F)nc(S(=O)(=O)CCCC(=O)Nc2ccc(F)c(Cl)c2)n1	24%[46.1 µM]	0%	10	4%[46.1 µM]	4%	5%
CC1=Nc2cc(C(=O)NCCCN3CCN(C)CC3)ccc2Sc2ccc(C)cc21	·	2%	-24	·	·	·
COc1cc(CN2CCOc3ccc(CN4CCC(Oc5cccnc5)CC4)cc3C2)ccc1F	·	?	·	·	-17%	-10%
CCOC(=O)c1ccc(N2C(=O)c3[nH]nc(-c4ccc(C)cc4)c3C2c2ccc(O)c(OCC)c2)cc1 (centres undefined)	?	?	-101*	?	-17%	-20%
COCCc1nn2c(=O)cc(COC(=O)c3ccc4c(c3)OCO4)nc2s1	·	-7%	-13	3%[46.1 µM]	-17%	-10%
Cc1ccc(S(=O)(=O)NC2c3cccc4cccc(c34)C2Sc2nc(C)cc(C)n2)cc1 (centres undefined)	18µM*	4%	1	?	-11%	-13%
CCN(CC)c1ccc(/C=N/NC(=O)CNC(=O)C2COc3ccccc3O2)c(O)c1 (centres undefined)	4.5µM*	-7%	-97*	11µM*	2.8µM*	?
Cc1ccc(OCC(=O)c2cc(C)n(CC(F)(F)F)c2C)c([N+](=O)[O-])n1	-3%[46.1 µM]	-22%	-30	-22%[46.1 µM]	i	-18%
CCCN(CCC)CC(O)Cn1cc(/C=C/C(=O)c2ccc(OC)cc2)c2ccccc21 (centres undefined)	?	-14%	8	?	i	-25%
O=C1C[C@H](c2ccccc2)n2nc(N3C(=O)c4ccccc4C3=O)nc2N1	3%	·	·	·	·	·
COc1ccc(Nc2nc(NCc3ccco3)nc(N/N=C/c3ccc(O)cc3)n2)cc1	?	-9%	-61*	-3%	?	-26%
COc1ccc2c(c1)-c1nc(-n3ncc(C(=O)NCc4cccnc4)c3C3CC3)ncc1CC2	·	?	·	·	?	-18%
O=C(Nc1sc2c(c1C(=O)O)CCCC2)c1ccc(F)cc1	2.5µM*	17%	19	?	-1%	-16%
CCOC(=O)c1c(NC(=O)c2ccc(Br)cc2)sc2c1CCCC2	·	-19%	-10	8%[46.1 µM]	-8%	1%
COc1cc(NC(=O)C2CC(c3c(F)cccc3Cl)=NO2)cc(OC)c1OC (centres undefined)	?	25µM*	-27	-14%[46.1 µM]	-12%	-18%
COc1ccccc1CCNC(=O)CCc1c(C)c2cc3c(C)coc3cc2oc1=O	0%[46.1 µM]	-19%	1	8%[46.1 µM]	-11%	-5%
CN(C)c1ccc(/C=C2\CCc3cc(N)ccc32)cc1	·	·	·	·	-17%	-5%
COc1ccc(-c2cc(NC=O)c3ncc(-c4cccc(C(=O)NCCN(C)C)c4)n3c2)cn1	·	0%	-63*	·	i	-11%
